Test results from PubChem BioAssay (NCATS).
Inconclusive results are not listed. Active and inactive are the calls of the source. Calls follow the shape of the dose curve; as a rule, active = well fitted inhibition curve with a large enough effect; inconclusive = small, poorly fitted or top-dose-only effect; inactive = flat fitted curve, though single readings scatter.

Tests used:
[1] = qHTS profiling for inhibitors of Plasmodium falciparum proliferation (AID 504749); also: nearly all actives have a fitted effect of over 60% in size;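 as to activity, negative = inhibition: 0% = DMSO vehicle and full inhibition = artemisinin control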; details: P. falciparum in erythrocytes, SYBR Green DNA, 72 h, at 28.7 µM (top of the series)
Procedure, shortened: (§1)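 In a 72 h erythrocytic culture (37 C, humidified, 5% CO2) at 2.5% hematocrit and 0.3% starting parasitemia, compounds were tested; SYBR Green I in detergent lysis buffer stained parasite DNA overnight.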

3D7 = assay: as above; details: P. falciparum in erythrocytes, SYBR Green DNA, 72 h; series mostly up to 28.7 µM
Procedure, shortened: as §1

7G8 = assay: as above; details: P. falciparum in erythrocytes, SYBR Green DNA, 72 h; series mostly up to 28.7 µM
Procedure, shortened: as §1

AA1029 = assay: as above; details: P. falciparum in erythrocytes, SYBR Green DNA, 72 h; series mostly up to 28.7 µM
Procedure, shortened: as §1

AS120 = assay: as above; details: P. falciparum in erythrocytes, SYBR Green DNA, 72 h; series mostly up to 28.7 µM
Procedure, shortened: as §1

ATS189 = assay: as above; details: P. falciparum in erythrocytes, SYBR Green DNA, 72 h; series mostly up to 28.7 µM
Procedure, shortened: as §1

ATS95 = assay: as above; details: P. falciparum in erythrocytes, SYBR Green DNA, 72 h; series mostly up to 28.7 µM
Procedure, shortened: as §1

C2A = assay: as above; details: P. falciparum in erythrocytes, SYBR Green DNA, 72 h; series mostly up to 28.7 µM
Procedure, shortened: as §1

CP185 = assay: as above; details: P. falciparum in erythrocytes, SYBR Green DNA, 72 h; series mostly up to 28.7 µM
Procedure, shortened: as §1

CP191 = assay: as above; details: P. falciparum in erythrocytes, SYBR Green DNA, 72 h; series mostly up to 28.7 µM
Procedure, shortened: as §1

CP192 = assay: as above; details: P. falciparum in erythrocytes, SYBR Green DNA, 72 h; series mostly up to 28.7 µM
Procedure, shortened: as §1

CP194 = assay: as above; details: P. falciparum in erythrocytes, SYBR Green DNA, 72 h; series mostly up to 28.7 µM
Procedure, shortened: as §1

CP201 = assay: as above; details: P. falciparum in erythrocytes, SYBR Green DNA, 72 h; series mostly up to 28.7 µM
Procedure, shortened: as §1

CP203 = assay: as above; details: P. falciparum in erythrocytes, SYBR Green DNA, 72 h; series mostly up to 28.7 µM
Procedure, shortened: as §1

CP211 = assay: as above; details: P. falciparum in erythrocytes, SYBR Green DNA, 72 h; series mostly up to 28.7 µM
Procedure, shortened: as §1

CP215 = assay: as above; details: P. falciparum in erythrocytes, SYBR Green DNA, 72 h; series mostly up to 28.7 µM
Procedure, shortened: as §1

CP217 = assay: as above; details: P. falciparum in erythrocytes, SYBR Green DNA, 72 h; series mostly up to 28.7 µM
Procedure, shortened: as §1

CP237 = assay: as above; details: P. falciparum in erythrocytes, SYBR Green DNA, 72 h; series mostly up to 28.7 µM
Procedure, shortened: as §1

CP238 = assay: as above; details: P. falciparum in erythrocytes, SYBR Green DNA, 72 h; series mostly up to 28.7 µM
Procedure, shortened: as §1

CP247 = assay: as above; details: P. falciparum in erythrocytes, SYBR Green DNA, 72 h; series mostly up to 28.7 µM
Procedure, shortened: as §1
Potency is read from the fitted curve at half-maximal effect.

CC1CCCCN1CCCOC(=O)c1ccccc1 (configuration not stated)
inactive: activity, negative = inhibition ([1]; parasite line A) 3.84% | activity, negative = inhibition ([1]; parasite line B) 9.27% | Potency (3D7) | Potency (7G8) | Potency (AA1029) | Potency (AS120) | Potency (ATS189) | Potency (ATS95) | Potency (C2A) | Potency (CP185) | Potency (CP191) | Potency (CP192) | Potency (CP194) | Potency (CP201) | Potency (CP203) | Potency (CP211) | Potency (CP215) | Potency (CP217) | Potency (CP237) | Potency (CP238) | Potency (CP247)

O=C(O)c1cc(N=Nc2ccc(O)c(C(=O)O)c2)ccc1O
inactive: activity, negative = inhibition ([1]; parasite line A) 9.5% | activity, negative = inhibition ([1]; parasite line B) 11.5% | Potency (3D7) | Potency (7G8) | Potency (AA1029) | Potency (AS120) | Potency (ATS189) | Potency (ATS95) | Potency (C2A) | Potency (CP185) | Potency (CP191) | Potency (CP192) | Potency (CP194) | Potency (CP201) | Potency (CP203) | Potency (CP211) | Potency (CP215) | Potency (CP217) | Potency (CP237) | Potency (CP238) | Potency (CP247)

Cc1ncc[nH]1
inactive: activity, negative = inhibition ([1]; parasite line A) 1.23% | activity, negative = inhibition ([1]; parasite line B) 14.4% | Potency (3D7) | Potency (7G8) | Potency (AA1029) | Potency (AS120) | Potency (ATS189) | Potency (ATS95) | Potency (C2A) | Potency (CP185) | Potency (CP191) | Potency (CP192) | Potency (CP194) | Potency (CP201) | Potency (CP203) | Potency (CP211) | Potency (CP217) | Potency (CP237) | Potency (CP238) | Potency (CP247)

COc1ccc(/C=C/C(=O)OCCC(C)C)cc1
inactive: activity, negative = inhibition ([1]; parasite line A) 6.28% | activity, negative = inhibition ([1]; parasite line B) 14.5% | Potency (3D7) | Potency (7G8) | Potency (AA1029) | Potency (AS120) | Potency (ATS189) | Potency (ATS95) | Potency (C2A) | Potency (CP185) | Potency (CP191) | Potency (CP192) | Potency (CP194) | Potency (CP201) | Potency (CP211) | Potency (CP215) | Potency (CP217) | Potency (CP237) | Potency (CP238) | Potency (CP247)

CNC(=O)OCc1cccc(COC(=O)NC)n1
inactive: activity, negative = inhibition ([1]; parasite line A) 3.63% | activity, negative = inhibition ([1]; parasite line B) 1.01% | Potency (3D7) | Potency (7G8) | Potency (AA1029) | Potency (AS120) | Potency (ATS189) | Potency (ATS95) | Potency (C2A) | Potency (CP185) | Potency (CP191) | Potency (CP192) | Potency (CP194) | Potency (CP201) | Potency (CP211) | Potency (CP215) | Potency (CP217) | Potency (CP237) | Potency (CP238) | Potency (CP247)

NCCN
inactive: activity, negative = inhibition ([1]; parasite line A) 5.04% | activity, negative = inhibition ([1]; parasite line B) 2.26% | Potency (3D7) | Potency (7G8) | Potency (AA1029) | Potency (AS120) | Potency (ATS189) | Potency (ATS95) | Potency (C2A) | Potency (CP185) | Potency (CP191) | Potency (CP192) | Potency (CP194) | Potency (CP201) | Potency (CP211) | Potency (CP215) | Potency (CP217) | Potency (CP237) | Potency (CP238) | Potency (CP247)

O=C(O)COc1ccc(CCNS(=O)(=O)c2ccccc2)s1
inactive: activity, negative = inhibition ([1]; parasite line A) 12.4% | activity, negative = inhibition ([1]; parasite line B) -10.1% | Potency (3D7) | Potency (7G8) | Potency (AA1029) | Potency (AS120) | Potency (ATS189) | Potency (ATS95) | Potency (C2A) | Potency (CP185) | Potency (CP191) | Potency (CP192) | Potency (CP194) | Potency (CP201) | Potency (CP211) | Potency (CP215) | Potency (CP217) | Potency (CP237) | Potency (CP238) | Potency (CP247)

Cc1cc(C(=O)NCCc2ccc(S(=O)(=O)NC(=O)NN3CCCCCC3)cc2)no1
inactive: activity, negative = inhibition ([1]; parasite line A) 7.09% | activity, negative = inhibition ([1]; parasite line B) 6.94% | Potency (3D7) | Potency (7G8) | Potency (AA1029) | Potency (AS120) | Potency (ATS189) | Potency (ATS95) | Potency (C2A) | Potency (CP185) | Potency (CP191) | Potency (CP192) | Potency (CP194) | Potency (CP201) | Potency (CP203) | Potency (CP215) | Potency (CP217) | Potency (CP237) | Potency (CP238) | Potency (CP247)

CC(C)c1ncc([N+](=O)[O-])n1C
inactive: activity, negative = inhibition ([1]; parasite line A) 8.33% | activity, negative = inhibition ([1]; parasite line B) 4.53% | Potency (3D7) | Potency (7G8) | Potency (AA1029) | Potency (AS120) | Potency (ATS189) | Potency (ATS95) | Potency (C2A) | Potency (CP185) | Potency (CP191) | Potency (CP192) | Potency (CP194) | Potency (CP201) | Potency (CP211) | Potency (CP215) | Potency (CP217) | Potency (CP237) | Potency (CP238) | Potency (CP247)

C[C@H](CCCC(C)(C)O)[C@H]1CC[C@H]2[C@@H]3CC=C4C[C@@H](O)CC[C@]4(C)[C@H]3CC[C@]12C
active: Potency (7G8) 11.2 µM
inactive: activity, negative = inhibition ([1]; parasite line A) 13.3% | activity, negative = inhibition ([1]; parasite line B) 17.1% | Potency (3D7) | Potency (AA1029) | Potency (AS120) | Potency (ATS189) | Potency (ATS95) | Potency (C2A) | Potency (CP185) | Potency (CP191) | Potency (CP192) | Potency (CP194) | Potency (CP201) | Potency (CP203) | Potency (CP211) | Potency (CP215) | Potency (CP217) | Potency (CP238) | Potency (CP247)

CCCC(=O)O
inactive: activity, negative = inhibition ([1]; parasite line A) 7.39% | activity, negative = inhibition ([1]; parasite line B) 16.4% | Potency (3D7) | Potency (7G8) | Potency (AA1029) | Potency (AS120) | Potency (ATS189) | Potency (ATS95) | Potency (C2A) | Potency (CP185) | Potency (CP191) | Potency (CP192) | Potency (CP194) | Potency (CP201) | Potency (CP211) | Potency (CP215) | Potency (CP217) | Potency (CP237) | Potency (CP238) | Potency (CP247)

O=C(OC1C[C@@H]2CC3C[C@H](C1)N2CC3=O)c1c[nH]c2ccccc12 (some centres not stated)
active: Potency (7G8) 11.2 µM
inactive: activity, negative = inhibition ([1]; parasite line A) -11.9% | activity, negative = inhibition ([1]; parasite line B) -12.9% | Potency (3D7) | Potency (AA1029) | Potency (AS120) | Potency (ATS189) | Potency (ATS95) | Potency (C2A) | Potency (CP185) | Potency (CP191) | Potency (CP192) | Potency (CP194) | Potency (CP201) | Potency (CP203) | Potency (CP215) | Potency (CP217) | Potency (CP237) | Potency (CP238) | Potency (CP247)

O[C@@H]([C@H](O)[C@H](O)CBr)[C@H](O)CBr
inactive: activity, negative = inhibition ([1]; parasite line A) -11.7% | activity, negative = inhibition ([1]; parasite line B) 1.51% | Potency (3D7) | Potency (7G8) | Potency (AA1029) | Potency (AS120) | Potency (ATS189) | Potency (ATS95) | Potency (C2A) | Potency (CP185) | Potency (CP191) | Potency (CP192) | Potency (CP194) | Potency (CP201) | Potency (CP211) | Potency (CP215) | Potency (CP217) | Potency (CP237) | Potency (CP238) | Potency (CP247)
